High-throughput results deposited in PubChem BioAssay by several laboratories.
The list is not random: actives were taken first. Their share in the collection is about 2.1%.
ABCB6 inh MLPCN: blocks the human ABCB6 transporter | Q9NP58 | K562-ABCB6 porphyrin accumulation, flow cytometry, 1 h; active compounds read low | AID 602162 | 360,000 tested, 0.19% active | fluorescence ratio to DMSO, % at 10 µM;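 active = fluorescence ratio to DMSO below 75%, the collection mean minus 3 SD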;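 also: signal is porphyrin accumulated inside mitochondria; lower ratio means ABCB6 inhibition with less porphyrin fluorescence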
Target sequence (Q9NP58 whole entry, looked up): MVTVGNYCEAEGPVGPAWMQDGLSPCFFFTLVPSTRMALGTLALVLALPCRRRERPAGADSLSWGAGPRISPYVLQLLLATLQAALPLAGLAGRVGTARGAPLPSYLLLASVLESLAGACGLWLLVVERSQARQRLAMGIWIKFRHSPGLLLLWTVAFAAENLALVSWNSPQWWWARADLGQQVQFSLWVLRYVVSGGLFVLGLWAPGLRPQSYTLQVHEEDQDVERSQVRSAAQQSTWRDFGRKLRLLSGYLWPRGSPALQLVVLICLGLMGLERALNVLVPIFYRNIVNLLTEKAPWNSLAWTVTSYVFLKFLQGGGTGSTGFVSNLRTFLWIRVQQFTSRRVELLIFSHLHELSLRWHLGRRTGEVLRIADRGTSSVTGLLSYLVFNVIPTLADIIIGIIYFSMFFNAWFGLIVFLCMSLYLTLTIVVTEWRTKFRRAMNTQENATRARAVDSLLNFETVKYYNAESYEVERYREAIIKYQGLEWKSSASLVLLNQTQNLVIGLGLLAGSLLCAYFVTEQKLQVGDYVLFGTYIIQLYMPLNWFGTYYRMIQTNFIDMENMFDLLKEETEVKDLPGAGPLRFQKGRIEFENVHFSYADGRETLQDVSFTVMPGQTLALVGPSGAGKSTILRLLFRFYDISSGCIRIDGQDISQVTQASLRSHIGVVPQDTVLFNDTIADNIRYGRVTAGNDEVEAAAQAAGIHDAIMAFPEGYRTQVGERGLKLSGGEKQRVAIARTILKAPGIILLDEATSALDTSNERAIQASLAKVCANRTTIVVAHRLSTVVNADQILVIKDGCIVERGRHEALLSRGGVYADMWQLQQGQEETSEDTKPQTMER
MsrA act: activates bovine MsrA enzyme; activation, % at 10.6 µM; purified bovine MsrA, absorbance read-out; 360,000 tested, 0.3% active; AID 602163; in the data active = activation above about 7.5%
MsrA inh: inhibits bovine methionine sulfoxide reductase A | inhibition, % at 15.5 µM | 360,000 tested, 0.75% active | AID 651718 | purified bovine MsrA, absorbance read-out; in the data active = inhibition above about 4.5%
SMARCA2 activ: SMARCA2 function activation, primary screen. 370,000 tested, 1% active. activation, % at 9.1 µM. MG213 cells, MMTV-luciferase reporter, dexamethasone, overnight; in the data active = activation above about 7.8%
SMARCA2 conf: confirmation of SMARCA2 (BRM) function activators; shares compounds with SMARCA2 activ; MG213 cells, MMTV-luciferase with dexamethasone, luminescence, overnight; MG213 cells expressing E1A, Rb sequestered; DMSO wells 0%, reference activator 100%; activation, % at 9.1 µM; AID 652260; 3,500 tested, 30% active;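 active = activation above its plate's cutoff, the mean activation of tested wells plus 3 SD, cut at about 7.9% in these data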
GAL4-VP16 Luc: activates GAL4-VP16 luciferase, flagging SMARCA2 activator hits. shares compounds with SMARCA2 activ. HEK293 GAL4-VP16 pG5luc reporter, luciferase luminescence; scaled: DMSO wells 0%, SAHA wells 100%. activation, % at 9.1 µM. 3,500 tested, 41% active. AID 686939;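 active = activation above the solvent-only control well mean plus 3 SD, averaged across control plates, cut at about 5.2% in these data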
Hits are given with their value; i = inactive; nt = no result given.

SMILES	ABCB6 inh MLPCN	MsrA act	MsrA inh	SMARCA2 activ	SMARCA2 conf	GAL4-VP16 Luc
Cc1ccc(NC(=O)c2ccc(OC(=O)C(C)Oc3ccc(Cl)cc3C)cc2)cc1 (stereo not drawn)	i	i	i	11	8.0	i
COc1cccc(NC(=O)NCCC2=CCCCC2)c1	i	i	i	15.9	i	11.5
Nc1nc(Nc2ccccc2F)nc(NCc2ccco2)c1[N+](=O)[O-]	i	i	i	13	i	i
COC(=O)/C=C1\S/C(=N/N=C/c2ccccc2)NC1=O	i	i	i	i	nt	nt
O=C(O)c1ccc(Nc2ccc([N+](=O)[O-])c3nonc23)cc1	i	i	i	i	nt	nt
COc1cc2nc(Nc3ccc(C)c(C)c3)nc(N)c2cc1OC	i	i	i	i	nt	nt
COc1ccc(N2CCN(C(=O)c3cc(=O)c4ccc(C)cc4o3)CC2)cc1	i	i	i	12	i	i
O=C(CCN1C(=O)S/C(=C\C=C\c2ccccc2)C1=O)Nc1ccc(O)cc1	i	i	i	i	nt	nt
c1ccc(CNc2nc(N3CCOCC3)nc(N3CCOCC3)n2)cc1	i	i	i	i	nt	nt
COc1ccc(C2CC2C(=O)c2ccccn2)cc1 (stereo not drawn)	i	i	i	8.6	i	i
O=[N+]([O-])c1cccc(COc2ccc(CO)cc2)c1	nt	nt	i	9.4	9.1	13
COc1cc(/C=N/NS(=O)(=O)c2ccc(C)cc2)ccc1OCc1cccc(C(=O)O)c1	i	i	i	9.5	i	19
CN1CCN(Cc2cc(Cl)c3cccnc3c2OC(=O)c2cccs2)CC1	i	i	i	i	nt	nt
CC(=O)c1cc(-c2cccc(Cl)c2O)c(=O)n2c1CCC2	nt	nt	nt	i	nt	nt
COc1ccccc1C(=O)NC1CCCCN(Cc2cccc(F)c2)C1=O (stereo not drawn)	nt	nt	nt	i	nt	nt
C=CCn1c(SCC(=O)Nc2ccccc2-c2ccccc2)nnc1-c1ccc(Cl)cc1	nt	nt	nt	i	nt	nt
O=S(=O)(c1ccccc1)N1CCN(C2CCN(Cc3ccccc3)CC2)CC1	i	i	i	i	nt	nt
O=C(NC1CCCCN(Cc2cccc(Cl)c2)C1=O)c1ccccn1 (stereo not drawn)	nt	nt	nt	i	nt	nt
CCN(CC)CCCNC(=O)C(C)n1nc(C)c2sc3ccccc3c2c1=O (stereo not drawn)	i	i	i	i	nt	nt
C=CCn1c(SCc2c(Cl)cccc2Cl)nnc1-c1cccc(C)c1	nt	nt	nt	i	nt	nt
CCOC(=O)c1c(NC(=O)C(NCCN(C)C)c2ccccc2)sc2c1CCCC2 (stereo not drawn)	i	i	i	12.8	i	i
O=C(c1ccco1)N1CCc2ccccc21	i	i	i	8.5	i	i
COC(=O)Cc1csc(Nc2ccccc2)n1	i	i	i	8.4	i	i
OC1CCCN(Cc2ccc3ccc4cccc5ccc2c3c45)C1 (stereo not drawn)	i	i	i	11.1	25.1	i
Cc1ccc(C(=O)CSc2nc3ccccc3c(=O)[nH]2)cc1	i	i	i	9.6	i	i
SMILES	ABCB6 inh MLPCN	MsrA act	MsrA inh	SMARCA2 activ	SMARCA2 conf	GAL4-VP16 Luc
CCn1cc(Br)c(C(=O)Nc2ccc(F)cc2F)n1	i	i	i	i	nt	nt
CC(C)C(=O)N1CC[C@H]2[C@H](CCCN2Cc2ccc(F)cc2)C1	nt	nt	nt	i	nt	nt
Cc1ccccc1NC(=O)OC1CCC12CCC(c1ccccc1)CC2 (stereo not drawn)	nt	nt	nt	i	nt	nt
COc1ccc(S(=O)(=O)N2CCC(c3nc4ccccc4o3)CC2)c(OC)c1	nt	nt	nt	i	nt	nt
O=[N+]([O-])c1ccc(SCCc2ccccn2)cc1	i	i	i	11.5	i	i
COc1ccc2nc(NC(=O)c3cc(C)oc3C)sc2c1	i	i	i	i	nt	nt
C/C(=N/NC(=O)c1ccco1)c1ccc(NC(=O)c2ccc(Br)o2)cc1	i	i	i	9.5	i	9.7
CC1CCc2c(sc(/N=C/c3ccco3)c2C(N)=O)C1 (stereo not drawn)	i	i	i	8.8	i	6.2
O=C(Nc1ccc(Cl)c(Cl)c1)c1cccc2c1-c1ccccc1C2=O	nt	nt	nt	i	nt	nt
c1ccc2oc(-c3ccc4nc[nH]c4c3)nc2c1	i	i	i	9.6	10	14
O=c1[nH]c(/C=C/c2ccccc2Cl)nc2ccccc12	i	i	i	8.6	13	9.1
O=C1NC(Cc2ccc(O)cc2)c2nc3cc(F)ccc3c(=O)n2-c2cc3ccccc3cc21 (stereo not drawn)	i	i	i	i	nt	nt
COc1cccc(-c2nnc(-c3ccc(C)o3)o2)c1	i	i	i	i	nt	nt
O=C1c2ccccc2NC(c2ccccc2Br)N1CCCN1CCOCC1 (stereo not drawn)	i	i	i	8.1	i	i
COc1ccc(C(=O)N(C)[C@H]2C[C@H]3c4[nH]c5cccc(-c6ccccc6)c5c4CCN3C[C@H]2[C@H](C)O)cc1	nt	nt	nt	i	nt	nt
CCCCNC(=O)C1CCCN1C(=O)Nc1cc(C)cc(C)c1 (stereo not drawn)	nt	nt	nt	i	nt	nt
CC1(C)CC(=O)C/C(=N\NC(=O)Cc2ccccc2)C1	i	i	i	10.1	i	i
CCOC(=O)c1cc(C)nc(SC)c1C#N	i	i	i	i	nt	nt
N#Cc1ccc(/C=C\c2nccc3c2[nH]c2ccccc23)cc1	i	i	i	9.9	10	i
CCOc1ccc(OCCN2C(=O)c3ccccc3C2=O)cc1	i	i	i	i	nt	nt
CN(C)S(=O)(=O)c1ccc(NC(=O)c2ccccn2)cc1	i	i	i	i	nt	nt
COc1ccc(C2Nc3ccccc3C(=O)N2c2ccc(C)cc2)cc1COc1ccccn1 (stereo not drawn)	i	i	i	13.8	12.4	i
Cc1csc(C(=O)NN)c1N(C)C	i	i	i	9.1	i	i
O=C(c1ccccc1)c1ccc2c(c1)OCCCO2	i	i	i	11	8.1	8.9
O=C(NCc1cccnc1)c1cccs1	i	i	i	9.5	i	i
SMILES	ABCB6 inh MLPCN	MsrA act	MsrA inh	SMARCA2 activ	SMARCA2 conf	GAL4-VP16 Luc
O=C(c1ccc(Cl)cc1)C1CCN(Cc2ccccc2)CC1	i	i	i	8.2	i	i
COc1ccc(C(=O)N/N=C/c2sc(N3CCOCC3)nc2-c2ccccc2)cc1OC	i	i	i	i	nt	nt
Oc1cccc2ccc(/C=C/c3c(F)cccc3Cl)nc12	i	i	i	11	i	16
Cc1ccc(S(=O)(=O)N2CCCN(c3nc4cc(C)ccc4cc3C#N)CC2)cc1	i	i	i	i	nt	nt
CSc1ccc(NC(=O)C2(C)CCN2C(=O)c2cc(C)n(C)n2)cc1 (stereo not drawn)	i	i	i	i	nt	nt
Cc1cccc(OCCN2C(=O)c3ccccc3C2=O)c1	i	i	i	9.6	i	i
CCOC(=O)C1=CCN(S(=O)(=O)c2ccccc2Cl)C1c1ccccc1 (stereo not drawn)	i	i	i	i	nt	nt
COC(=O)[C@]12C[C@H](CC(=O)NCCCCc3ccccc3)C(=O)N(CCc3ccc(OC)c(OC)c3)C1=C[C@H](C(C)(C)C)O[C@@H]2C	nt	nt	nt	i	nt	nt
